Compound activity from PubChem.
KCNH2 3.1 block: qHTS for Inhibitors of KCHN2 3.1: Mutant qHTS; U2OS KCNH2 3.1, thallium flux FluxOr; active compounds read low; hit rate 0.95% among 340,000; activity change, % (tested at about 1.8 µM); Potassium voltage-gated channel subfamily H member 2, brain isoform KCNH2 3.1 (human);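 active = maximum activity change below -70%; inconclusive = maximum activity change from -70% to -50%; inactive = maximum activity change above -50%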;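 note: thallium influx rate constant from kinetic fluorescence after stimulation buffer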
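U2OS cells transduced with KCNH2 3.1 mutant virus (1.77 x 10^8 /mL, 4 h), plated overnight at 37 C, loaded 45 min with FluxOr dye plus Red40 quencher. Thallium flux rate constant from kinetic reads after stimulation buffer, normalised to controls.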
Six1-Eya2 blk: qHTS Assay for Inhibitors of the Six1/Eya2 Interaction. Homeobox protein SIX1 (Homo sapiens) + Protein phosphatase EYA2 (Homo sapiens), …. hit rate 0.56% among 360,000. activity change, % (concentration not given with the values). AlphaScreen GST-Six1/His-Eya2 binding, biochemical; active compounds read low
Target sequence (O00167 whole entry, looked up): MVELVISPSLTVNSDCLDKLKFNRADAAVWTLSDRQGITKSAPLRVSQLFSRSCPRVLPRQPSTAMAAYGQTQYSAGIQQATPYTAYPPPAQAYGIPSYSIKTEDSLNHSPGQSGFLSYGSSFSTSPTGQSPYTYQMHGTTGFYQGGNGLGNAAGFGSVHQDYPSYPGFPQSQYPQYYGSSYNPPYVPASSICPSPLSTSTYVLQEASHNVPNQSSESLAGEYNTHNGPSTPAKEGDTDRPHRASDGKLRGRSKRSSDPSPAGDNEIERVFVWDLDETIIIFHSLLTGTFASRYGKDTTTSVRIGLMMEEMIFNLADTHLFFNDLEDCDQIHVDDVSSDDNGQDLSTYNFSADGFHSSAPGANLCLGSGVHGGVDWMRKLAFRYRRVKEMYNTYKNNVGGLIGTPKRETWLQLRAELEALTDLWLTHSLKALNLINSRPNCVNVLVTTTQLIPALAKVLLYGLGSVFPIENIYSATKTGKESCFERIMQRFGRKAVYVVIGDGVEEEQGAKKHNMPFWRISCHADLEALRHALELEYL
Target sequence (Q15475 whole entry, looked up): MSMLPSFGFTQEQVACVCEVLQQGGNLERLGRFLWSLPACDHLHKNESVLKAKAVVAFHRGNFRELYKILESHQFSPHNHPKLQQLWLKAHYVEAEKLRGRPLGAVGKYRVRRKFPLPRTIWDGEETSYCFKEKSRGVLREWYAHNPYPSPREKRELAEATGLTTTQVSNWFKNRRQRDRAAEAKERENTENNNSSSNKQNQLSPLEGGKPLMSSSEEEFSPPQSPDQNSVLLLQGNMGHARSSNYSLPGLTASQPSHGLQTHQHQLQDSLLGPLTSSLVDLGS
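GST-Six1 + His-Eya2 (5X stock: 250/500 nM); Tris pH 8.0, 300 mM NaCl, 0.05% BSA, 0.02% Tween 20; GSH donor/Ni acceptor beads; 1 h 37 °C dark; AlphaScreen readout.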
KDM4E inh: qHTS Assay for Inhibitors of Human Jumonji Domain Containing 2E (JMJD2E); Lysine-specific demethylase 4E (Homo sapiens), B2RXH2; JMJD2E catalytic domain, FDH-coupled NADH fluorescence (FDH is formaldehyde dehydrogenase); Potency, µM (series often up to 57.1 µM), inactives show at the highest dose activity change, negative = inhibition, actives largely listed as inhibitors; hit rate 1.6% among 230,000; AID 2147, 2009; active = well fitted inhibition curve with a large enough effect, not every such curve was filed as active; inconclusive = small, poorly fitted or top-dose-only effect, or another doubt; inactive = no such curve, though single readings can be large or run the other way;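 note: potency is the fitted concentration of half-maximal effect; 0% = wells with enzyme and -100% = buffer wells without enzyme; nearly all actives have a fitted effect of over 50% in size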
hERG WT inh: qHTS for Inhibitors of KCHN2 3.1: Wildtype qHTS; activity change, % at 1.84 µM; U2OS, BacMam KCNH2, thallium flux FluxOr; active compounds read low; AID 720551, 2013; hit rate 0.37% among 340,000;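 active = maximum activity change below -70%; inconclusive = maximum activity change between -70% and -50%; inactive = maximum activity change above -50%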
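U2OS cells were transduced with wild-type KCNH2 virus (2.03 x 10^8 / mL) for 4 h at room temperature, then cultured overnight at 37 C. Thallium flux was read with FluxOr dye. Rate constants were normalized to DMSO controls.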
CtBP-E1A inh: qHTS Assay for Inhibitors of the CtBP/E1A Interaction; CtBP / adenovirus E1A interaction (AlphaScreen); AlphaScreen GST-E1A/His-CtBP binding, 1536-well; active compounds read low; activity change, % (test concentration not listed); hit rate 0.49% among 340,000
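Protein mix (5X: 125 nM each GST-E1A, His-CtBP) was incubated with pinned compound 2 h at 37 deg C in dark, in 50 mM Tris pH 8.0 buffer with 300 mM NaCl. Glutathione donor and nickel acceptor beads followed; AlphaScreen signal read after 1 h.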
* = called active by the depositor; i = inactive; ? = inconclusive; . = no result given. In the library only some 2% were active in any assay of this set; here they are far more common. Cut-off read from the data, not from the text of the source, unless noted: active = activity change below about -65%; inconclusive = mostly about -30% to -63%; inactive = weaker than that. Unless noted, % is set by controls: 0 for no effect and ±100 for the full control effect.

SMILES	KCNH2 3.1 block	Six1-Eya2 blk	KDM4E inh	hERG WT inh	CtBP-E1A inh
CCN1C(=O)c2cccc3c(S(=O)(=O)NCc4ccccc4)ccc1c23	-9	3	.	-9	-4
CCOC(=O)C1=C(C)OC(N)=C(C#N)C1c1cc(Cl)c(OCC(N)=O)c(OC)c1 (stereo unspecified)	8	-6	-15%	-1	-6
Cc1ccc(C(=O)N/C(=C\c2ccc(-c3cccc([N+](=O)[O-])c3)o2)C(=O)NCCCN2CCOCC2)cc1	-186*	-22	.	5	?
CC(C)(C)SCCNC(=O)c1ccc(Cl)c([N+](=O)[O-])c1	0	19	4%	6	26
CCOc1ccc(CN2CCN(CCCc3ccccc3)CC2CCO)cc1 (stereo unspecified)	-8	0	.	-82*	-14
O/N=C/c1ccc2cccc(O)c2n1	5	-5	32µM*	-7	.
O=C(O)c1ccc2c(c1)C1C=CCC1C(c1ccncc1)N2 (stereo unspecified)	-24	-2	14µM*	-23	2
COc1cc(C(=O)NCC(=O)OCn2nnc3ccccc3c2=O)cc(OC)c1OC	-4	2	27%	-8	1
CC1CCN(S(=O)(=O)c2ccc(C(=O)NC3CCS(=O)(=O)C3)cc2)CC1 (stereo unspecified)	-79*	-3	.	-3	4
CCC(C)(C)C(=O)Nc1ncc(S(=O)(=O)c2ccc([N+](=O)[O-])cc2)s1	-17	-25	1%	5	-24
Cc1ccc(C)c(NC(=O)NNC(=O)CCc2ccccc2)c1	-2	-4	.	-6	3
O=C(CN1CCN(C(=O)c2ccccc2)CC1)Nc1ncc(Br)cc1Br	-85*	11	2%	-20	5
CCOC(=O)c1c(C)[nH]c(C(=O)COC(=O)/C=C/c2ccc(O)c(OC)c2)c1C	-2	0	7%	12	-14
Cn1nc(-c2ccc(Cl)cc2)c2cc(C(=O)N3CCCC3)sc21	-209*	?	-9%	-143*	?
CCOC(=O)C1(CCOc2ccccc2)CCN(Cc2ccc(OCC)c(CO)c2)CC1	-108*	0	.	-87*	-7
COc1cccc(/C=N/N2CCN(c3ccccc3OC)CC2)c1	-120*	?	-3%	-25	?
NCC(=O)Nc1ccc(Cl)cc1C(=O)c1ccc[nH]1	-19	-81*	?	-16	.
CCOc1ccc2[nH]c3ncccc3c(=O)c2c1	-18	-16	.	0	-2
COc1ccccc1N1CCN(/N=C/c2ccc(O)c(O)c2)CC1	6	-13	28µM*	7	-11
O=[N+]([O-])c1cccc(C=NNc2ccc3ccccc3n2)c1O	-17	-91*	.	-29	-95*
CCn1c(=O)cc(SCC(=O)NCc2cccnc2)c2ccccc21	-1	-10	?	1	-7
O=C(Nc1ccccc1)c1cc2ccccc2o1	9	7	0%	-11	5
O=c1[nH]cnc2nc(-c3ccccc3)c(-c3ccccc3)nc12	-23	0	3.2µM*	-1	1
Cc1ccc(C2C(C#N)=C(N)Oc3n[nH]c(-c4cccs4)c32)cc1 (stereo unspecified)	4	-5	7.1µM*	-4	0
COc1cc([N+](=O)[O-])cc(/C=N\NC(=O)C2COc3ccccc3O2)c1O (stereo unspecified)	-3	-89*	?	-7	.
O=[N+]([O-])c1ccc(NC(c2ccccc2)c2ccc3cccnc3c2O)cc1 (stereo unspecified)	-71*	-18	.	-12	-20
Cc1ccc(-n2c(=O)c3sccc3n(CC(=O)NC3CCCCC3)c2=O)cc1	17	4	-3%	-1	5
CNC(=O)c1ccsc1NC(=O)C1CCN(S(=O)(=O)c2ccc(Cl)s2)CC1	-20	-8	.	-5	0
Cc1ccc(O)c(CNc2cccc3cccnc23)c1	0	-22	-19%	-3	?
